# Assay outcomes: PubChem BioAssay, National Center for Advancing Translational Sciences (NCATS)
# AmpC detergent: qHTS Inhibitors of AmpC Beta-Lactamase (assay with detergent) | P00811 | Potency, µM (series often up to 114 µM), without a hit: at the top dose activity change, negative = inhibition, usual class: inhibitors | hit rate 0.041% among 370,000 | AmpC hydrolysis of nitrocefin, absorbance 480 nm, 0.01% Triton | AID 485294, 2010;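 note: 0% = no-compound wells and -100% = no-enzyme wells; nearly all actives have a fitted effect of over 25% in size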
# Target sequence (P00811 whole entry, looked up): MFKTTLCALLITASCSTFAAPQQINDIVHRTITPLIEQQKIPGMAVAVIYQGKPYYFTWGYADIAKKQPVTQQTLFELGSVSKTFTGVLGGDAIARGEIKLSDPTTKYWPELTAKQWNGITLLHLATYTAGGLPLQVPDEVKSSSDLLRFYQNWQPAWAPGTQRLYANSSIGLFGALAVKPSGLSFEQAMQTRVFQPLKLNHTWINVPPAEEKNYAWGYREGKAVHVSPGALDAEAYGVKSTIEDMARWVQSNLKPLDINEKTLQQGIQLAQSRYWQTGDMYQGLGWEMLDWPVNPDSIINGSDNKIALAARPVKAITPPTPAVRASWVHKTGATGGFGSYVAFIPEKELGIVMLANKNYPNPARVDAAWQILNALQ
#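 20 mM phosphate pH 7.0 + 0.01% (detergent screen) or 0.0001% Triton X-100; 5.3 nM AmpC reagent; cpd preinc 15 min RT; nitrocefin (800 uM stock) to start; A480 q20 s × 4 min; Activity was normalised to no-enzyme and no-compound control wells.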
# Pf growth 48h: Primary qHTS for delayed death inhibitors of the malarial parasite plastid, 48 hour incubation; P. falciparum luciferase growth in erythrocytes, 48 h; Potency, µM (highest dose often 28.7 µM), without a hit: top-dose activity change, negative = inhibition, actives largely listed as inhibitors; hit rate 5.9% among 310,000; AID 504832, 2011
#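 Cell-based growth assay: transgenic P. falciparum expressing firefly luciferase, cultured in red cells within RPMI 1640 containing 0.5% w/v Albumax, 24 mM bicarbonate and gentamycin. A drop in luciferase activity indicates inhibition.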
# Pf growth 96h: Primary qHTS for delayed death inhibitors of the malarial parasite plastid, 96 hour incubation; P. falciparum luciferase reporter growth, 96 h; Potency, µM (top dose mostly 28.7 µM), inactives show at the highest dose activity change, negative = inhibition, most hits filed as inhibitors; hit rate 6.9% among 320,000; AID 504834, 2011
#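 Cell-based qHTS: luciferase-tagged P. falciparum in erythrocytes (2% hematocrit, 0.05% parasitemia final) incubated with compounds for 96 hours, 37 C, 5% CO2; luciferase detection reagent then added and luminescence measured.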
# AmpC inh no detg: qHTS Inhibitors of AmpC Beta-Lactamase (assay without detergent) | AmpC nitrocefin hydrolysis, absorbance 480 nm, 0.0001% Triton | AID 485341, 2010 | Potency, µM (highest dose often 57.1 µM), without a hit: top-dose activity change, negative = inhibition, usual class: inhibitors | hit rate 0.52% among 330,000;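 note: plate controls were no compound for no effect and no enzyme for full effect; nearly all actives have a fitted effect of over 20% in size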
#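 AmpC (5.3 nM in the dispensed reagent) in 20 mM phosphate pH 7.0 with 0.01% (detergent screen) or 0.0001% Triton X-100 was preincubated with compounds for 15 min at room temperature. Nitrocefin was then added from an 800 uM solution, and hydrolysis was followed at 480 nm.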
# AMA1 RON2 block: qHTS for Inhibitors of AMA1-RON; Towards Development of Antimalarial Drug Lead: Primary Screen | Plasmodium falciparum AMA1 (3D7) - RON2 peptide interaction | AlphaScreen AMA1-biotinylated RON2 peptide binding | Potency, µM (doses to about 58.2 µM), without a hit: at the top dose activity change, negative = inhibition, actives largely listed as inhibitors | hit rate 0.2% among 360,000 | AID 720542, 2013;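 note: 0% = vehicle wells and -100% = peptide control; nearly all actives have a fitted effect of over 45% in size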
#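 AMA1 (3D7) with his tag at 25 nM final met compounds first, then biotinylated RON2 peptide at 25 nM; detection used donor plus acceptor beads, 10 µg/mL apiece, read by AlphaScreen after 30 min at room temperature.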
# HCV inh: qHTS Assay for Inhibitors of Hepatitis C Virus (HCV); hit rate 3.4% among 340,000; Huh7.5.1 HCVcc-Cre infection, luciferase reporter, 44 h; AID 651820, 2012; Potency, µM (doses to about 41.8 µM), for the others: top-dose activity change, negative = inhibition, most hits filed as inhibitors
#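 Seed cells (1,000/well) for 4 h; treat with compound and infect with HCVcc-Cre, moi about 0.5. Incubate 44 h, then detect luciferase activity.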
# An asterisk follows results filed as active; u = inconclusive; x = no result shown; [ ] = remark or other dose. Compounds with a hit are over-represented: about 11% of the library has one in this group of screens. Calls come from the whole dose curve; as a rule, active = well fitted curve in the direction sought with a large enough effect; inconclusive = small, poorly fitted or top-dose-only effect, or another doubt; inactive = no such curve, though single readings can be large; an effect the other way counts as inactive or inconclusive. Unless noted, % is set by controls: 0 for no effect and ±100 for the full control effect; potency is the fitted concentration of half-maximal effect.
SMILES,AmpC detergent,Pf growth 48h,Pf growth 96h,AmpC inh no detg,AMA1 RON2 block,HCV inh
Cc1ccc(C(=O)Nc2ccccc2-c2ccccc2)cc1S(=O)(=O)Nc1cccc(C)c1C,-1.6%,u,2.4%,-3.5%,u,10µM*
O=C(c1ccccc1)N1CCN(c2ccc([N+](=O)[O-])c(NCc3cccnc3)c2)CC1,-5.7%,9.28µM*,u,77.6%,-4.7%,u
CCOc1ccc(CCNC(=O)c2cc(=O)[nH]c3ccc(S(=O)(=O)N(CC)CC)cc23)cc1OCC,-0.3%,14.7µM*,u,-3.4%,-19.6%,u
CCN(Cc1ccncc1)C(=S)Nc1c(C)cccc1C,-4.1%,22.1%,2.08µM*,-8.3%,0.5%,8.5%
CC(=O)N1c2ccc(S(=O)(=O)N3CCCC(C(=O)N4CCCCC4)C3)cc2CC1C (configuration not stated),u,u,10.4µM*,70.8%,-7.2%,-23.0%
COc1cccc(C2=CC(c3ccc(OC)c(OC)c3)NC(=S)N2)c1 (configuration not stated),-6.1%,10.4µM*,u,-24.2%,11.1%,u
CCOc1ccccc1NC(=O)CN1CCC(NC(=O)c2ccccc2C)CC1,-8.1%,u,u,30.9%,-10.8%,u
O=C(c1ccc([N+](=O)[O-])cc1)N(Cc1ccco1)c1ccccn1,14.4%,x,x,x,x,x
CCOc1ccc(N2C(=O)CS(=O)(=O)C23C(=O)N(Cc2cccc(Cl)c2)c2ccccc23)cc1 (configuration not stated),22.4%,x,x,x,x,x
CC1CCCC(C)N1C(=O)CSc1nc2ncnc(N)c2[nH]1 (configuration not stated),-13.5%,6.4%,0.738µM*,-2.1%,0.0%,11.5%
COc1ccc2sc(N(Cc3cccnc3)C(=O)C3CCCCC3)nc2c1,5.2%,x,x,x,x,x
CC(C)N(C(=O)[C@H]1CC(CC(=O)NCCC2=CCCCC2)C(=O)N2CCc3c([nH]c4ccccc34)[C@]12C)C(C)C (some centres not stated),x,x,x,0.2%,2.2%,0.562µM*
CCOc1ccc(CCNC(=O)Cn2ccc3cc(S(=O)(=O)N4CCCCCC4)ccc32)cc1,18.0%,x,x,x,x,x
COc1cc([C@H]2[C@@H]3CCCC[C@]3(O)CCN2CC(=O)Nc2ccc(C)cc2C)ccc1O,-7.5%,u,u,8.0%,16.9%,-3.3%
Cc1ccc(CNC(=O)CCCn2c(=O)c3ccccc3n(Cc3ccc(Cl)cc3)c2=O)cc1,0.5%,x,x,x,x,x
C=CCn1c(SCC(=O)Nc2ccc(C(=O)O)cc2)nc2scc(-c3ccccc3)c2c1=O,x,x,x,-22.8%,-6.7%,0.2%
CCOc1ccc(CCNC(=O)c2ccc(CNS(=O)(=O)c3ccccc3)cc2)cc1OCC,-1.6%,u,8.28µM*,-12.2%,-6.1%,u
COc1cc2c(cc1OC)C(COc1ccc(C(C)C)cc1)N(C(=O)c1ccc(S(=O)(=O)N3CCCC3)cc1)CC2 (configuration not stated),7.8%,x,x,x,x,x
COc1ccc(CN(Cc2ccco2)c2cnc(S(C)(=O)=O)nc2C(=O)Nc2ccc(C)c(C)c2)cc1,-4.1%,x,x,x,x,x
Cc1ccc(C)c(NC(=S)N=Nc2c(O)n(C)c3ccc(S(=O)(=O)N4CCOCC4)cc23)c1,-7.8%,6.57µM*,-8.6%,-13.9%,48.5%,u
COc1ccccc1NS(=O)(=O)c1cc(NC(=O)c2cc(=O)[nH]c3ccccc23)ccc1N1CCOCC1,13.1%,10.4µM*,u,60.8%,-7.0%,25.1µM*
CCCOc1cccc(C(=O)NC(=S)Nc2cccc(NC(=O)c3ccccc3Cl)c2)c1,u,1.6%,2.94µM*,-41.9%,1.8%,-12.2%
CC(=O)Nc1ccc(S(=O)(=O)Oc2ccc(/C=N/NC(=O)c3ccc(Cl)cc3)cc2)cc1,4.6%,13.1µM*,u,-20.5%,-7.6%,3.98µM*
O=C(CN1CCCC1c1cccs1)Nc1cc(S(=O)(=O)N2CCCCC2)ccc1Cl (configuration not stated),x,x,x,x,2.8%,5.01µM*
S=C(Nc1ccccc1Cl)N(Cc1cccnc1)Cc1ccco1,3.2%,4.15µM*,u,-22.5%,-10.2%,-16.5%
SMILES,AmpC detergent,Pf growth 48h,Pf growth 96h,AmpC inh no detg,AMA1 RON2 block,HCV inh
COc1ccc(CCn2c(=O)c3ccccc3n(CC(=O)Nc3cccc(C)c3)c2=O)cc1OC,6.3%,x,x,x,x,x
CCC(=O)Nc1ccc(NC(=O)c2cccc3c(Br)cccc23)cc1,2.2%,16.2%,6.57µM*,1.6%,0.0%,-2.7%
O=C1CCSc2ccc(S(=O)(=O)Nc3cccc(C(F)(F)F)c3)cc2N1,10.5%,x,x,x,x,x
Cc1ccc(-n2nc3c(c2NC(=O)c2ccc4c(c2)OCO4)CS(=O)(=O)C3)c(C)c1,-14.2%,-2.4%,11.7µM*,-10.5%,0.0%,19.9%
Nc1c(C(=O)NC2CCCCC2)c2nc3ccccc3nc2n1/N=C/c1ccco1,-2.4%,14.6%,9.28µM*,-17.0%,x,x
O=C(N/N=C/c1cc(Cl)cc(Cl)c1O)c1ccncc1,3.3%,13.1µM*,2.33µM*,-0.3%,-66.7%,u
COCCCNC(=O)CC1Oc2ccccc2NC1=O (configuration not stated),u,7.4%,36.7%,10µM*,19.7%,6.5%
CCCc1cc(=O)[nH]c(SCc2nc(-c3ccc(OCC)cc3)no2)n1,14.2%,x,x,x,x,x
CC(=O)Oc1ccc(C)cc1,x,-12.6%,-15.1%,x,x,x
COc1ccccc1NC(=O)COC(=O)COc1cccc2c1OC(C)(C)C2,-3.6%,-12.6%,12.3%,-10.1%,1.8%,5.3%
CCOC(=O)C1=C(C)N=c2s/c(=C/c3cccc([N+](=O)[O-])c3O)c(=O)n2C1c1cc(OC)c(OC)c(OC)c1 (configuration not stated),-1.4%,1.04µM*,u,-16.9%,0.6%,-3.3%
N#C/C(=N\Nc1ccc(S(=O)(=O)N2CCc3ccccc32)cc1)C(N)=S,-11.0%,u,u,-41.6%,41.2%,-26.4%
CCn1cc(CN2CCC(n3nccc3NC(=O)Cc3ccccc3)CC2)cn1,-0.4%,-7.5%,10.4µM*,-3.5%,-9.8%,15.1%
Cc1cccc(NC(=S)N2CCN(S(=O)(=O)c3ccc(F)cc3)CC2)c1,-1.1%,2.08µM*,u,-32.8%,-9.3%,5.2%
CCOc1cccc(CN2CCC(n3nccc3NC(=O)CCCc3ccccc3)CC2)c1,1.8%,10.4µM*,u,161.7%,-1.9%,u
